Compound activity deposited in PubChem by several laboratories.
CRFBP-R2 block: antagonists of CRF-binding protein/CRF-R2 receptor complex. HEK293 CRF-R2/CRF-BP, CRF-induced calcium fluorescence. inhibition, % at 11.8 µM. 350,000 compounds, 0.59% hits;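 active = inhibition of the ligand-induced calcium signal above about 50% at the single tested concentration, limit read from the data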
ABCB6 inh 2: blocks the human ABCB6 transporter; 360,000 compounds, 0.19% hits; fluorescence ratio to DMSO, % at 10 µM; K562-ABCB6 porphyrin accumulation, flow cytometry, 1 h; stronger effect = lower value; Q9NP58;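 active = fluorescence ratio to DMSO below 75%, the collection mean minus 3 SD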;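 also: signal is porphyrin accumulated inside mitochondria; 100% equals median channel fluorescence of DMSO control wells; lower ratio means ABCB6 inhibition with less porphyrin fluorescence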
Target sequence (Q9NP58 whole entry, looked up): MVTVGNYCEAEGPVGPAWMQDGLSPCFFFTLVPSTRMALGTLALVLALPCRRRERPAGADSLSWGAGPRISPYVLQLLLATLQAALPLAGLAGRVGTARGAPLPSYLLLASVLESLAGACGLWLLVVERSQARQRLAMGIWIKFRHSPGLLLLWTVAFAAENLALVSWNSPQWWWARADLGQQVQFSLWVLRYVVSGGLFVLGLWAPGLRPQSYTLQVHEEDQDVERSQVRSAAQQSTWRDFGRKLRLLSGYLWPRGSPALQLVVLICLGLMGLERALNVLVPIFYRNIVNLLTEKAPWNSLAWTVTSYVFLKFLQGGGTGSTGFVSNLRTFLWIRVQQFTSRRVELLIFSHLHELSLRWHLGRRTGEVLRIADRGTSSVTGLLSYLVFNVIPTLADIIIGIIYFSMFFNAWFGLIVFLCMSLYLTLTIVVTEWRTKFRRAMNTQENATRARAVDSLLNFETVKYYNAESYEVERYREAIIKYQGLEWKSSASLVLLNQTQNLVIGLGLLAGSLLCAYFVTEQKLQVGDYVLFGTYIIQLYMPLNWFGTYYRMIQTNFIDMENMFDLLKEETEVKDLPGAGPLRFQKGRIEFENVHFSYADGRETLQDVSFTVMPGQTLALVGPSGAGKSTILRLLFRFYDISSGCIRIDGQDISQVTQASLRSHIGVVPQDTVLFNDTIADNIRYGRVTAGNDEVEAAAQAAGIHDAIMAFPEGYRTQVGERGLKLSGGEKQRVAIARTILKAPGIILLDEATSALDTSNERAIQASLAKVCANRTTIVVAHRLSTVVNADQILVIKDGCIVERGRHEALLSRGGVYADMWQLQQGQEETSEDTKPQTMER
MEKK2 mut-MEK5: signal of MEK5 binding to mutant human MEKK2 PB1 domain; bead flow cytometry, Alexa488-MEK5 binding to MEKK2 mutant; percent response, % at 10 µM; AID 1530; 290,000 compounds, 0.35% hits; in the data active = percent response above about 24%, passing the limit was not always enough
MEKK2wt PB1 HTS: raises or lowers MEK5 binding to wildtype human MEKK2 PB1 domain. Q9Y2U5. bead flow cytometry, Alexa488-MEK5 binding to MEKK2 WT; actives lie on both sides. binding response (% of control), % at 10 µM. 290,000 compounds, 1.1% hits. AID 1531; in the data active = binding response below about 67% or above about 130%
MEKK3 PB1 HTS: modulators (inhibitors or enhancers) of MEK5 binding to human MEKK3 PB1 domain; AID 1529; Q99759; bead-based flow cytometry, Alexa488-MEK5 binding to MEKK3; actives lie on both sides; 0 = blocked by unlabeled MEK5, 100 = vehicle; 290,000 compounds, 1.4% hits; binding response (% of control), % at 10 µM;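 active = binding response more than 3 SD above or below the average of its plate-row segment, actives on both sides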;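 also: Alexa488 bead fluorescence after subtracting the streptavidin-only scavenger bead signal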
CRFR2-BP ag: agonists of human CRF-binding protein/CRF-R2 receptor complex; activation, % at 13.2 µM; 350,000 compounds, 0.46% hits; HEK293 CRF-R2/CRF-BP, calcium dye fluorescence (FLIPR); percent of saturating CRF peptide response;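 active = activation of at least 50%, plus an integration ratio under a set limit after plate pattern correction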;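 also: plate controls were neutral control wells without compound for no effect and CRF at EC100 for full effect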
MEKK2wt confirm: raises or lowers MEK5 binding to wildtype human MEKK2, retest; binding response (% of control), % at 10 µM; bead flow cytometry, Alexa488-MEK5 binding to MEKK2 WT; actives lie on both sides; shares compounds with MEKK3 PB1 HTS; 5,900 compounds, 2.4% hits; in the data active = binding response below about 16% or above about 210%; inactive = in between
MEKK2mut-MEK5: signal of MEK5 binding to mutant human MEKK2, retest | shares compounds with MEKK3 PB1 HTS | bead flow cytometry, Alexa488-MEK5 binding to MEKK2 mutant | percent response, % at 10 µM | 5,900 compounds, 2% hits | AID 1893; in the data active = percent response mostly above about 71%, no sharp cut-off; inactive = mostly below about 38%;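 also: higher means compound restores mutant binding toward wildtype level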
MEKK3-MEK5 inh: MEKK3-MEK5 PB1 inhibition, single concentration confirmation | bead flow cytometry, Alexa488-MEK5 binding to MEKK3; stronger effect = lower value | binding response (% of control), % at 10 µM | shares compounds with MEKK3 PB1 HTS | 5,900 compounds, 1.8% hits;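 active = binding response below 72% of control, or above a set upper limit, though filed actives all read lower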;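 also: 100% = DMSO only wells and 0% = binding blocked by excess unlabeled MEK5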
* hit, by the source's call; nt = no result given; + = active, no number; [ ] = another dose, or the depositor's remark. This is a sample that favours compounds with a hit; in the whole collection about 2.9% have one here.

SMILES	CRFBP-R2 block	ABCB6 inh 2	MEKK2 mut-MEK5	MEKK2wt PB1 HTS	MEKK3 PB1 HTS	CRFR2-BP ag	MEKK2wt confirm	MEKK2mut-MEK5	MEKK3-MEK5 inh
COc1ccc(C(CCN2CCN(c3ccccc3)CC2)c2c(O)cc(OC)cc2OC)cc1 (stereo not given)	-4	96	8	135*	98	1	140	20	107
COc1ccc(-c2noc(CN(C(=O)C(C)(C)C)C(C)C)n2)cc1	-8	95	25*	114	118	-6	98	-3	100
Cc1cc(N2CCN(c3ccccc3)CC2)nc(NCc2ccccc2)n1	-71	91	18	168*	109	4	161	42	109
CC(=O)Nc1ccc(S(=O)(=O)NC(C)C(=O)OCC(=O)Nc2ccc(F)cc2Cl)cc1 (stereo not given)	-2	100	nt	nt	nt	-1	nt	nt	nt
O=C1CCC([N+](=O)[O-])C(c2ccc(Br)cc2)N1 (stereo not given)	-8	104	1	105	133*	0	95	-6	101
CCN(CC)c1ccc(C=C2C(=O)OC(c3ccccc3)OC2=O)cc1 (stereo not given)	-47	225	-4	92	102	2	nt	nt	nt
O=C(COc1ccccc1[N+](=O)[O-])N/N=C/c1ccc(O)cc1	-11	98	0	102	136*	2	103	1	105
Cc1ccc(Nc2nc(NCCCN3CCOCC3)nc(N)c2[N+](=O)[O-])cc1	-14	100	4	106	107	0	nt	nt	nt
Cc1nn(C)c(C)c1NS(=O)(=O)c1ccccc1Cl	-4	96	nt	nt	nt	-2	nt	nt	nt
Cc1ccc(NC(=O)NNC(=O)C2CC(c3cccs3)=NO2)cc1 (stereo not given)	6	100	8	113	106	0	nt	nt	nt
COCc1c(C(=O)N(C)Cc2ccccc2N2CCCC2)oc2ccccc12	7	93	nt	nt	nt	-1	nt	nt	nt
O=C(CSc1nnc2ncccn12)Nc1cccc2ccccc12	3	98	1	107	103	2	nt	nt	nt
O=C(Cn1nc(-c2ccccc2Cl)ccc1=O)Nc1ccc(Br)cc1	-48	95	+	nt	140*	20	103	0	104
COc1ccc(/C=N/NC(=O)CCn2nc(C)cc2C)cc1	3	96	30	112	133*	-4	96	-3	98
Cc1nc(NC(=O)/C=C/c2ccccc2)sc1C(=O)NCCO	-13	100	79*	129	139*	0	97	-6	98
COc1cc(/C=C(/C#N)c2nc3ccccc3c(=O)[nH]2)ccc1O	-42	100	1	104	140*	68*	99	-4	101
Cc1ccccc1N(CC(=O)N1CCCCCC1)S(C)(=O)=O	4	98	13	112	104	-2	nt	nt	nt
O=C(CCC(=O)n1ncc2ccccc21)N1CCCCC1	28	104	2	100	103	-5	nt	nt	nt
Cc1cc2nccc(-c3ccccn3)n2n1	5	97	-42	94	95	-2	nt	nt	nt
COCCN1CCC(CNCc2cn[nH]c2-c2ccc(C)c(C)c2)C1 (stereo not given)	-1	99	31	161*	100	0	159	43	114
S=C(Nc1ccc(Cl)cc1)N1CCCCC1	-5	101	0	108	105	-2	nt	nt	nt
CCOc1ncccc1C(=O)OCc1csc(CC(=O)Nc2ccccc2C)n1	8	93	nt	nt	nt	-1	nt	nt	nt
CCOC(=O)c1sc(NC(=O)c2cc3n(n2)C(C(F)(F)F)CC(c2ccccc2)N3)c(C(=O)OCC)c1C (stereo not given)	7	95	-14	84	81*[inhibitor]	-1	102	-3	99
CC(C)(C)C(=O)COC(=O)c1cc2ccccc2cc1O	2	98	-18	76	67*[inhibitor]	1	98	7	102
OCCCCCNc1ncnc2ccccc12	-7	95	12	111	128*	0	101	2	98
SMILES	CRFBP-R2 block	ABCB6 inh 2	MEKK2 mut-MEK5	MEKK2wt PB1 HTS	MEKK3 PB1 HTS	CRFR2-BP ag	MEKK2wt confirm	MEKK2mut-MEK5	MEKK3-MEK5 inh
CN(CC(=O)Nc1ccccc1Br)C(=O)CCSc1ccc(F)cc1	10	101	nt	nt	nt	-2	nt	nt	nt
COc1ccc(NC2CCCN(C(=O)c3ccccc3N3CCOCC3)C2)cc1OC (stereo not given)	2	95	7	103	100	0	nt	nt	nt
COc1cc2nc(N(CCCN(C)C)C(=O)c3ccc(S(=O)(=O)N4CCc5ccccc5C4)cc3)sc2cc1OC	-9	94	nt	nt	nt	16	nt	nt	nt
CCCCNC(=O)NNC(=O)c1cc(C)on1	-6	97	-1	100	100	1	nt	nt	nt
O=C(Nc1ccccc1)N(CCCN1CCOCC1)Cc1ccccc1F	8	78	9	104	104	2	nt	nt	nt
O=C1OC(c2ccccc2)C2(CCCC2)C(=O)C12CCCC2 (stereo not given)	-29	94	-1	105	106	1	nt	nt	nt
COc1ccnc(Oc2ccccc2)c1C(=O)N/C=N/OCc1ccccc1	-18	97	-39	68	67*[inhibitor]	1	103	-3	103
CCOC(=O)c1ccccc1NC(=O)Cc1ccc(OC)c(S(=O)(=O)N2CCOCC2)c1	-1	97	nt	nt	nt	-4	nt	nt	nt
Cc1ccc(Nc2nc(NCCCN3CCOCC3)nc(N)c2[N+](=O)[O-])cc1C	-92	102	21	148*	106	-3	131	15	102
Cc1c(NC(=O)C2CC(c3ccc(F)cc3)=NO2)c(=O)n(-c2ccccc2)n1C (stereo not given)	-6	104	-38	17*[inhibitor]	9.0*[inhibitor]	2	104	7	102
